According to PubChem BioAssay AID1851 (National Center for Advancing Translational Sciences (NCATS), 2009):
Where “and” joins values, the source holds several entries; their conditions need not be identical. Equal entries are not always repeated. Among all 16,000 compounds or so, about 5,800 (36%) were called active. Roughly 23% stayed inconclusive and do not appear here. The call rests on the fitted dose curve; in most records, active means well fitted curve in the direction sought with a large enough effect; inconclusive means small, poorly fitted or top-dose-only effect, or effect the other way; inactive means no such curve, though single readings can be large or run the other way. This is one part of the list.

target: Cytochrome P450 2C19 (Homo sapiens) (UniProt P33261); experiment: Cytochrome panel assay with activity outcomes; settings: recombinant CYP, pro-luciferin dealkylation, luminescence, p450-cyp2c19; series mostly up to 57.1 µM; activity, negative = inhibition: at the top concentration
Sequence (P33261 whole entry, looked up): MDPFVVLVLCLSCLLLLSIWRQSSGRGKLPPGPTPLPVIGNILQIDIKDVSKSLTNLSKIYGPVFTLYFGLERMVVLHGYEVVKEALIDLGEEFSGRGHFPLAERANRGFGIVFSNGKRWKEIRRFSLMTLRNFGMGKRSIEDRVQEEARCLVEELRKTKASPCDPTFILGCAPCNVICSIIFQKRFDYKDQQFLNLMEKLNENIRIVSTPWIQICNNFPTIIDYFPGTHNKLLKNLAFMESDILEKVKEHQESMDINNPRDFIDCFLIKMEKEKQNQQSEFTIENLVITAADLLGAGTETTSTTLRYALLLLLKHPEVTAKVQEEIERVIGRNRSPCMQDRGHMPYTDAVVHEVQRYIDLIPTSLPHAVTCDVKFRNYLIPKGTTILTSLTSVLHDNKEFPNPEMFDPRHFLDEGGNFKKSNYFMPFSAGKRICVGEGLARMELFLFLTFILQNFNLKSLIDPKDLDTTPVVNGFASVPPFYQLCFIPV
On the % scale 0 is the no-effect control and ±100 the full control effect.

| Structure (SMILES) | AC50 | activity, negative = inhibition |
| --- | --- | --- |
| CCN1C(=O)[C@H]2[C@H]3[C@H](O)[C@H](O)C/C(=N/O[C@@H](C)c4cn([C@H](CO)Cc5ccccc5)nn4)[C@@H]3CC[C@@H]2C1=O | – | 4.85% [at 11.4 µM] (inactive) and 16% [at 11.4 µM] (inactive) |
| COC(=O)Cn1c(=O)c2c(nc(Br)n2Cc2ccccc2Cl)n(C)c1=O | 0.891 µM (active) | – |
| C(=N\N1CCN(C2c3ccccc3-c3ccccc32)CC1)/c1cccnc1 | 0.251 µM (active) | – |
| COc1ccc(C(N)=O)cc1NC(=O)c1cccc(F)c1 | – | -0.928% (inactive) |
| NC(=O)CCCC1=NS(=O)(=O)c2ccccc2N1 | – | -11.7% (inactive) |
| CC(C)(C=O)Cc1cc(C(C)(C)C)c(O)c(C(C)(C)C)c1 | – | -36% (inactive) |
| O=C(COc1ccc(-c2ccccc2)cc1)N/N=C/c1ccccc1Br | 2.51 µM (active) | – |
| C/C(=N/NC(=O)c1ccc(C)s1)c1cccc(NC(=O)COc2ccc(Cl)cc2C)c1 | 3.16 µM (active) | – |
| CCOC(=O)N/N=C1/C[C@@H](O)[C@@H](O)[C@@H]2[C@@H]3C(=O)N(C4CCCCC4)C(=O)[C@H]3CC[C@H]12 | – | 9.98% [at 11.4 µM] (inactive) |
| COc1ccc(CCN2C(=O)C(Oc3ccccc3C)C2c2ccc3c(c2)OCO3)cc1OC (stereo unspecified) | 0.501 µM (active) | – |
| CCn1c(SCC(=O)c2ccc(OC)cc2)nnc1C1CC1 | 11.2 µM (active) | – |
| NNC(=O)c1ccc[n+](CCc2ccccc2)c1 | – | -21.6% [at 11.4 µM] (inactive) |
| C[C@@H](C(=O)Nc1ccc2ccccc2c1)[C@@H]1C[C@@]1(C)[C@@H](NS(=O)(=O)c1ccc(-c2ccccc2)cc1)c1ccccc1 | – | 5.27% (inactive) |
| CN(C)C(=N)N=C(N)N | – | 2.73% [at 25.6 µM] (inactive) |
| COc1ccc(S(=O)(=O)N(CCc2ccccc2)CC(=O)N2CCOCC2)cc1 | 10 µM (active) | – |
| C=CCN1C(=NC(=O)CC)SC2CS(=O)(=O)CC21 (stereo unspecified) | – | -1.43% (inactive) |
| COc1ccc2c(Cl)c(-c3nnco3)sc2c1 | 7.94 µM (active) | – |
| CC(=O)[C@@]1(O)CC[C@H]2[C@H]3C[C@@H](C)C4=CC(=O)C=C[C@]4(C)[C@@]3(F)[C@@H](O)C[C@]21C | – | -14.6% [at 25.6 µM] (inactive) |
| CC(=O)OC[C@@H]1O[C@H](CCON=C(C)C)C=C[C@@H]1OC(C)=O | – | -20.6% [at 11.4 µM] (inactive) |
| CCCCCCCCCCCCCCC[C@@H](O)[C@@H](N)CO | – | -34.9% (inactive) |
| N#C/C(=C\c1ccc(O)c(O)c1)C(=O)NCCc1ccccc1 | – | -40.2% (inactive) |
| CC1(C(=O)CSc2nc3ccccc3s2)CCC(=O)O1 (stereo unspecified) | 11.2 µM (active) | – |
| N[C@H](C(=O)O)c1ccc(C(=O)O)c(O)c1 | – | 25.4% (inactive) |

| Structure (SMILES) | AC50 | activity, negative = inhibition |
| --- | --- | --- |
| CC(=O)NNC(=O)C(O)(c1ccccc1)c1ccccc1 | – | 9.3% (inactive) |
| Cc1c(NC(=O)CSc2nnc3c4ccccc4n(CCc4ccccc4)c3n2)c(=O)n(-c2ccccc2)n1C | 25.1 µM (active) | – |
| Cc1ccsc1/C=C1/SC(=O)N(CC(=O)N2CCOCC2)C1=O | – | -27.3% (inactive) |
| C[C@@]12CCC(=O)C=C1CC[C@H]1[C@@H]2[C@@H](O)C[C@]2(C)[C@@H]1CC[C@@]2(O)C(=O)COC(=O)C1CCCC1 | – | -27.7% [at 11.4 µM] (inactive) |
| CC(=O)SC[C@@H](Cc1ccccc1)C(=O)NCC(=O)OCc1ccccc1 | 0.126 µM (active) | – |
| C#CCSc1n[nH]c(-c2ccco2)n1 | – | 0.772% [at 11.4 µM] (inactive) |
| CC(C)CCn1c(Oc2ccccc2Cl)nc2c1c(=O)n(C)c(=O)n2C | 15.8 µM (active) | – |
| C[C@@H]1[C@H]2CC[C@@H]3[C@@H]4CC=C5C[C@@H](N(C)C)CC[C@]5(C)[C@@H]4CC[C@@]32CN1C | – | -42.1% [at 25.6 µM] (inactive) |
| Cc1noc(C)c1-c1nccc(N(C)C)n1 | – | -28.6% (inactive) |
| CC(C)CO/N=C1/[C@H]2O[C@@H]2[C@@H](O)[C@H]2[C@H]1CCn1c(=O)n(C)c(=O)n12 | – | -6.23% [at 11.4 µM] (inactive) |
| Cc1ccnc(NS(=O)(=O)c2ccc(N=[N+]=[N-])cc2)n1 | – | 39.6% [at 11.4 µM] (inactive) |
| O=C(/C=C/c1cccc([N+](=O)[O-])c1)NCCN1CCOCC1 | inactive | – |
| COc1ccccc1CN1CCC2(CCNCC2)CC1 | – | -22.3% (inactive) |
| FC(F)(F)c1cccc(NC(=S)Nc2cccc(Cl)c2)c1 | 1.78 µM (active) | – |
| CCNc1ncc2nc(-c3cn(C)c4ccccc34)c(=O)n(Cc3ccc(F)cc3)c2n1 | – | -44.7% (inactive) |
| O=C(Nc1cccc(F)c1)/C(=C\c1ccco1)NC(=O)c1cccs1 | 14.1 µM (active) | – |
| O=C(Nc1ccccc1)/C(=C\c1ccncc1)NC(=O)c1ccccc1 | 0.126 µM (active) | – |
| CC(C)(N)C(=O)N[C@@H]1C(=O)N2[C@@H]1SC(C)(C)[C@H]2C(=O)O | – | 2.03% [at 11.4 µM] (inactive) |
| CCC(C)C(NC(=O)OCc1ccccc1)C(=O)OCN1C(=O)c2ccccc2C1=O (stereo unspecified) | 3.16 µM (active) | – |
| Cc1nn(Cc2ccc([N+](=O)[O-])cc2)c(=O)n1-c1cccc(F)c1 | 11.2 µM (active) | – |
| Cc1cc(Cl)ccc1Oc1ncc(-c2ccc(Cl)cc2)cn1 | 2.51 µM (active) | – |
| c1ccc(-c2noc(CSc3nnnn3C3CCCCC3)n2)cc1 | 1.26 µM (active) | – |
| COc1cccc(-c2nc(NCc3cccs3)c3ccccc3n2)c1 | 3.16 µM (active) | – |

| Structure (SMILES) | AC50 | activity, negative = inhibition |
| --- | --- | --- |
| N#CC(c1ccc(Cl)cc1)(c1ncc(C(F)(F)F)cc1Cl)N1CCOCC1 (stereo unspecified) | 11.2 µM (active) | – |
| Cc1ccccc1-c1nc(N(C)Cc2ccco2)c2ccccc2n1 | 10 µM (active) | – |
| N#Cc1cccc(-c2nc(NCc3cccs3)c3ccccc3n2)c1 | – | -23.1% (inactive) |
| O=C(Nc1ccc(Nc2ccc3c(c2)C(=O)c2ccccc2C3=O)c2c1C(=O)c1ccccc1C2=O)c1ccccc1 | – | -23.9% [at 11.4 µM] (inactive) |
| O=C1c2ccccc2CCC12N=NCC2c1ccc(Cl)cc1 (stereo unspecified) | 0.562 µM (active) | – |
| O=C(Cn1cccc1C(=O)c1ccccc1)NCc1cccs1 | 2.82 µM (active) | – |
| O=C(Nc1ccccc1)N1CC[C@@]2(CCCN(C(=O)c3ccco3)C2)C1 | – | -17.2% (inactive) |
| CCCC1(C(=O)OC)C=C2C(=C(C(C)C)C(=O)C2C)CN1 (stereo unspecified) | – | -39.5% (inactive) |
| Cc1ccc(C)c(-c2cc(C(=O)Nc3nccs3)c3ccccc3n2)c1 | 10 µM (active) | – |
| OC[C@@H]1O[C@@H](n2cnc3c(SCc4ccccc4)ncnc32)[C@@H](O)[C@H]1O | – | 1.35% [at 11.4 µM] (inactive) |
| CN1CCc2cc(Cl)c(O)cc2[C@H](c2ccccc2)C1 | – | -13.6% (inactive) |
| O=C(O)c1cc2cc(Cl)ccc2oc1=O | – | -20.3% (inactive) |
| COc1ccc(NS(=O)(=O)c2ccc(I)cc2)cc1N1CCN(C)CC1 | inactive | – |
| CCNC(=O)COC(=O)c1cc(=O)[nH]c2ccccc12 | – | -10.7% (inactive) |
| Cn1cccc1C(=O)N1CCC[C@@]2(CCN(Cc3ccc(C#N)cc3)C2)C1 | – | 11.3% (inactive) |
| Cn1cccc1C(=O)N1CCC2(CCCN(Cc3ccc(C#N)cc3)C2)CC1 | – | -32.2% (inactive) |
| O=C(c1cnccn1)N1CCC2(CC1)CN(c1ccncc1)C2 | inactive | – |
| C=CCOc1cccc(/C=N/NC(=O)C(=O)NCc2ccco2)c1 | – | 18.1% (inactive) |
| CC(C)(C)c1nc(SCC(=O)Nc2ccc3c(c2)OCCO3)c2ccccc2n1 | 1.78 µM (active) | – |
| Cc1ccc2c(C)nc(Nc3nc(CSc4nc5ccccc5[nH]4)cc(=O)[nH]3)nc2c1 | 7.08 µM (active) | – |
| O=C(c1ccco1)N1CCC2(CC1)CCN(c1cccc(-c3ccccc3)c1)CC2 | 10 µM (active) | – |
| Cc1cnc(CNc2ncncc2-c2ccccc2C)cn1 | 7.94 µM (active) | – |
| COc1cccc(Nc2ncc3nc(-c4ccc(F)cc4)c(=O)n(CCC#N)c3n2)c1 | – | -41.5% (inactive) |

| Structure (SMILES) | AC50 | activity, negative = inhibition |
| --- | --- | --- |
| O=C(O)CN1CCN(Cc2ccccc2)C1=O | 6.31 µM (active) | – |
| COC(=O)c1sccc1NC(=O)CSc1cc(Cl)ccc1Cl | 2.82 µM (active) | – |
| O=C1C[C@@H](O)[C@@H](O)[C@H]2[C@@H]3C(=O)N(c4cccc(Oc5ccccc5)c4)C(=O)[C@@H]3CC[C@H]12 | – | 5.15% [at 11.4 µM] (inactive) and -20.4% [at 11.4 µM] (inactive) |
| CC(=O)N1CCC2(CCCN(C(=O)Nc3cccc(F)c3)C2)CC1 | – | -27.7% (inactive) |
| C/C(CC(=O)NC1CCCC1)=N\NC(=O)Cc1cccs1 | – | -1.91% (inactive) |
| COCOc1ccc(Br)cc1C(=O)[C@H]1O[C@H]1c1cccc(OC)c1 | 0.0631 µM (active) | – |
| Cn1cc(-c2nc3cnc(N4CCOCC4)nc3n(CCC#N)c2=O)c2ccccc21 | – | -40.9% (inactive) |
| COc1cc(O)oc1C=Nc1ccc(C(F)(F)F)cc1 | 7.08 µM (active) | – |
| Cc1ccccc1-c1cc(N(C)Cc2ccco2)ncn1 | 6.31 µM (active) | – |
| COc1cc(CNC2CCCC2)cc(Cl)c1OCc1ccccc1Cl | 2.24 µM (active) | – |
| O=c1c(-c2ccccc2)nc2cnc(N3CCNCC3)nc2n1-c1ccccc1 | – | -29.6% (inactive) |
| O=C(NNC(=O)c1ccccc1O)c1ccc(Cl)cc1 | – | -20.8% (inactive) |
| CN1CC[C@@]2(CCCN(C(=O)c3cccn3C)C2)C1 | – | 12.9% (inactive) |
| CCN(Cc1ccccc1)Cc1cccc([N+](=O)[O-])c1 | 5.62 µM (active) | – |
| CCNc1ncc2nc(-c3ccc(F)cc3)c(=O)n(-c3ccc(OC)cc3)c2n1 | – | -14.2% (inactive) |
| N[C@@H](C(=O)O)c1ccc(P(=O)(O)O)cc1 | 15.8 µM (active) | – |
| N#C/C(=C\Nc1ccccn1)C(=O)c1ccco1 | – | -6.24% [at 11.4 µM] (inactive) |
| Cc1ccc(-c2noc(-c3cc4ccccc4oc3=O)n2)cc1 | – | -22.9% (inactive) |
| O=C(Nc1ccccc1)N1CCSc2cc(Cl)ccc21 | 0.794 µM (active) | – |
| COC(=O)[C@@H]1CC[C@H](C)[C@@H](c2ccc(C)cc2)N1C(=O)c1ccc(/C=N\OC[C@@H](O)[C@H]2O[C@H]3OC(C)(C)O[C@H]3[C@@H]2O)cc1 | 0.631 µM (active) | – |
| Cc1ccc(C)c(-c2nn(-c3cc(N4CCN(CCO)CC4)ccc3[N+](=O)[O-])c(=O)c3ccccc23)c1 | – | -101% (inactive) |
| COc1ccc(S(=O)(=O)N2CCCCCC2)cc1N(C)S(=O)(=O)c1ccc(Cl)cc1 | 5.01 µM (active) | – |
